The source of these data is PubChem BioAssay (NCI).

Compounds without any hit were thinned out: in the full panel of roughly 83,000, 20% have a hit.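 Plates (96-well) were seeded with cells, treated with compound at one concentration, and incubated for 48 hours before percent growth was determined.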 Values without a mark were called inactive. The source made the active and inactive calls. The calls were made as follows: active = growth percent below 10; inactive = the rest.

Common to all, as to assay: NCI-60 one-dose screen, 48 h (100 = growth as untreated, 0 = no growth, -100 = all killed)
The test system of test [1] is HCT-15 colon. The following applies: 10 µM unless noted.
Test [2] deals with HT29 colon. The following applies: 10 µM unless noted.
In test [3] the test system is SNB-19 CNS. The following applies: 10 µM unless noted.
For test [4], the system named is U251 CNS. The following applies: 10 µM unless noted.
Test [5] deals with PC-3 prostate. The note with it: 10 µM unless noted.
In test [6] the test system is SK-MEL-5 melanoma. The following applies: 10 µM unless noted.
For test [7], the system named is UACC-62 melanoma. The following applies: 10 µM unless noted.
Test [8] concerns LOX IMVI melanoma. The note with it: 10 µM.
In test [9] the test system is SK-MEL-28 melanoma. The following applies: 10 µM unless noted.
Test [10] relates to SK-MEL-2 melanoma. The following applies: 10 µM unless noted.
Test [11] has as its system EKVX NSCLC. The following applies: 10 µM unless noted.
The test system of test [12] is SN12C renal. The following applies: 10 µM unless noted.
Test [13] has as its system UO-31 renal. The following applies: 10 µM unless noted.
The subject of test [14] is TK-10 renal. The following applies: 10 µM unless noted.
Test [15] relates to ACHN renal. The following applies: 10 µM unless noted.
Test [16] deals with CAKI-1 renal. The following applies: 10 µM unless noted.
For test [17], the system named is CCRF-CEM leukemia. The note with it: 10 µM unless noted.
The test system of test [18] is MOLT-4 leukemia. The note with it: 10 µM unless noted.
The test system of test [19] is A498 renal. The note with it: 10 µM unless noted.

Take `C=C1CC[C@@H]2[C@]3(C)COC(c4ccco4)O[C@@H]3CC[C@@]2(C)[C@@H]1C/C=C1/C(=O)OCC1OC(C)=O` (stereo not given in full): the growth in test [1] is -59% (active); in [2], -46% (active); in test [3], 75.9%; in test [4], 8.15% (active); in [5], 18.8%; in test [6], 43.9%. The growth in test [7] is 34.5%; in test [8] it was -100% (active); in test [9], 59.6%; in [10], 59.5%; in [11], 89.3%; in test [12], 3.28% (active). Also, the growth is 35.4% in [13]; 111% in [14]; 33.9% in test [15]; 36.1% in test [16]; -19.8% (active) in test [17]; 2.43% (active) in [18].

As for `O=C(c1ccc(OCCN2CCOCC2)cc1)C1[C@H](c2ccc(Cl)cc2)[C@@H](c2ccccc2)NC12C(=O)Nc1ccc(Br)cc12` (stereo not given in full), the growth in test [1] is 8.44% (active); in test [2], -76.6% (active); in test [3], 37.4%; in [4], 22.6%; in test [5], 3.86% (active); in [6], 47.3%. Also, the growth in test [7] is 38.5%; in test [8], -75.2% (active); in [9] it was 44.1%; in [10], 28.3%; in test [11], 19.8%; in test [12], -8.07% (active). The growth was 15.1% in [13]; 40.2% in test [14]; 5.53% (active) in test [15]; 15.4% in test [16]; 20.7% in [17]; -33.9% (active) in test [18].

As to `N/C(=N\N=C\c1ccc([N+](=O)[O-])cc1)c1c(N)nc(=S)[nH]c1-c1ccc(Cl)cc1Cl`, the growth in test [1] is 103%; in test [2], 116%; in [3], 74.9%; in test [4], 67%; in test [5], 96.8%; in test [6], 104%. In addition, the growth in [7] is 84.7%; in [8], 96.5%; in test [9], 113%; in test [10], 93.4%; in [11] it was 98.9%; in test [12], 96.1%. Besides, the growth in test [13] was 98.3%; in test [14], 142%; in test [15], 88.9%; in [19] it was 160%; in test [17], 106%; in [18] it was 94%.

Take `CC1(c2cc3cc(Cl)ccc3oc2=O)NC(=O)c2c(/C=C/C(=O)OC3CC4CCC3(C)C4(C)C)cccc2N1` (stereo not given): the growth in test [1] is 66.4%; in test [2], 60.9%; in test [3], 52.9%; in test [4], 52.5%; in [5] it was 25.7%; in [6], 61.2%. The growth in [7] was 62.6%; in [8], 78.9%; in test [9] it was 75.4%; in test [10] it was 53.7%; in [11], 49.4%; in [12], 58.5%. Moreover, the growth in test [13] is 42.8%; in test [14], 79.3%; in test [15] it was 61.7%; in [19], 118%; in test [17], 59.4%; in test [18] it was 21.2%.

`Cn1cc(NC(=O)c2cc(NC(=O)c3ccc(/C=C/c4ccccc4)cc3)cn2C)cc1C(=O)NCCCN1CCOCC1`: the growth is 7.6% (active) in [1]; -88.5% (active) in [2]; 70.4% in test [3]; -69.2% (active) in test [4]; 38.1% in test [5]; -70% (active) in test [6]. For the same compound, the growth in [7] is -89% (active); in test [8], -97.5% (active); in test [9], 32.5%; in [10], 99.6%; in test [11], 89.6%; in test [12], 43.4%. Besides, the growth in test [13] is 61.6%; in test [14], 87.9%; in test [15], 70.7%; in test [16] it was 55.6%; in test [19], 90.6%; in test [18] it was -23.6% (active).

With `Cn1cc(-c2cc3nc(-c4cn(C)c5ncccc45)cc(N)n3n2)c2ccccc21`, the growth is 9.76% (active) in test [1]; -6.2% (active) in test [2]; 37.7% in [3]; -8.69% (active) in test [4]; 27.2% in test [5]; -69.3% (active) in [6]. For the same compound, the growth in [7] is -0.244% (active); in [8], -56.8% (active); in test [9] it was -22.5% (active); in test [10], 15.2%; in [11], 43.7%; in [12] it was -38.2% (active). Also, the growth in [13] is 8.84% (active); in test [15] it was -73.3% (active); in [16], -23.2% (active); in test [19] it was -2.42% (active); in test [17], 0.438% (active); in test [18] it was -21.3% (active).

Turning to `O=C(/C=C/Nc1ccc2oc(=O)ccc2c1)c1cc2cc(Br)ccc2oc1=O`, the growth in [1] is 102%; in test [2] it was 103%; in test [3], 97.5%; in test [5], 98%; in test [6], 103%; in [7] it was 97.5%. Further, the growth in test [8] is 99.3%; in test [9], 112%; in test [10], 107%; in [11] it was 105%; in [13] it was 81.4%; in test [14], 124%. Further, the growth in [15] was 107%; in [16] it was 92.5%; in test [19] it was 144%; in test [17], 120%; in test [18], 115%.
